Results taken from PubChem BioAssay AID1159606 (Sanford-Burnham Center for Chemical Genomics, 2016).
Screen size: about 360,000 compounds; about 7,300 (2%) were called active. This is one part of a sample in which actives are shown more often than they occur. Cut-off read from the data, not from the text of the source: active = inhibition above about 50%; inactive = the rest.

Experiment: blockers of TWEAK-induced Fn14 reporter activity – luciferase reporter cells, uHTS, primary screen (AID 1159606)
Details: TWEAK-stimulated Fn14 reporter cells, luciferase luminescence, 8 h; at 10 µM; active compounds read high

| Structure (SMILES) | inhibition |
| --- | --- |
| O=S1(=O)CC(N2CCN(CCO)CC2)CN1Cc1cn(Cc2ccc(Cl)cc2)nn1 (configuration not stated) | -0.1% (inactive) |
| Cc1nc(N2CCN(c3ccccn3)CC2)c2c(C)c(C(=O)Nc3ccc(F)c(Cl)c3)sc2n1 | 66.9% (active) |
| COc1ccc(CCNC(=O)COC(=O)Cc2cc(OC)c(OC)c(OC)c2)cc1 | -9.86% (inactive) |
| Cc1cccc(NC(=S)NCc2ccc3[nH]c4c(c3c2)CCCC4)c1 | 70.9% (active) |
| Oc1c(Br)cccc1/C=N/Nc1c(F)c(F)c(F)c(F)c1F | 71.5% (active) |
| Cc1ccc2c(c1)NC(=O)[C@@]1(C)[C@@H](c3ccccc3)[C@H]3COc4ccc(Cl)cc4[C@@H]3N1C2=O | 15.4% (inactive) |
| CC(=O)c1ccc(S(=O)(=O)N(C)CCCC(=O)N(C)Cc2ccccc2F)cc1 | 13.5% (inactive) |
| COc1ccc(NC(=O)CCCNC(=O)Cn2cnc3sc4c(c3c2=O)CCCC4)cc1OC | 4.82% (inactive) |
| COC(c1ccccc1)(c1ccccc1)C(Oc1nc(C)cc(C)n1)C(=O)O (configuration not stated) | 1.41% (inactive) |
| C=CCOc1ccc(/C=C2\SC(=S)N(CCC(=O)O)C2=O)cc1 | 90% (active) |
| Brc1ccc(-c2noc(-c3ccccc3)n2)o1 | -28% (inactive) |
| C(#CCN1CCOCC1)CCCN1CCOCC1 | -1.19% (inactive) |
| O=C(NCCC1=CCCCC1)c1ccc(-n2cncn2)cc1 | -8.52% (inactive) |
| COCc1cc(=O)[nH]c2cc(NC(=O)C(F)(F)F)c(C)cc12 | 6.5% (inactive) |
| CCCCN(C(=O)C1=NN(c2cc(C)ccc2C)C(=O)CC1)c1c(N)n(CCC)c(=O)[nH]c1=O | 4.67% (inactive) |
| CCCCCCCCN1C(=O)[C@H](CC(=O)NCc2cccc3ccccc23)C[C@@]2(C(=O)OC)CCCCC=C12 | -1.79% (inactive) |
| COc1ccc(Cl)cc1C=CC=NNC(=O)c1ccncc1 | -16.2% (inactive) |
| Cc1ccc(C(=O)NCC(=O)OCc2nnc(-c3ccccc3)o2)cc1 | 9.26% (inactive) |
| CCCCCCN1C[C@@H](O)[C@H](n2cc(COC(=O)c3ccccc3)nn2)C[C@@H]1c1ccc(Cl)cc1 | 11.1% (inactive) |
| Cc1noc(C)c1NC(=O)N(C)C[C@@H]1Oc2cc(Br)ccc2S(=O)(=O)N([C@@H](C)CO)C[C@H]1C | 18.1% (inactive) |
| O=C(COC(=O)c1ccccc1)c1ccc2c(c1)OCCO2 | 77.6% (active) |
| C=C(C)C(=O)O[C@H]1C/C(C)=C\C(=O)/C=C(\C)[C@H](O)[C@@H]2OC(=O)C(=C)[C@@H]21 | 68.2% (active) |
| CCOC(=O)[C@]12CCC=C1N(Cc1ccccc1)C(=O)[C@H](CC(=O)N1CCCC1)C2 | 15.9% (inactive) |

| Structure (SMILES) | inhibition |
| --- | --- |
| CC(C)(C)OC(=O)NCCCCCC(=O)N/N=C/c1coc2ccccc2c1=O | -1.48% (inactive) |
| CCN(CC(=O)Nc1ccccc1C(F)(F)F)C(=O)C1CCN(C(=O)Nc2ccccc2)CC1 | 4.09% (inactive) |
| COc1ccccc1C(=O)NC(=S)NC12CC3CC(CC(C3)C1)C2 | 0.54% (inactive) |
| COC(=O)c1ccc2nc(C3CCCCC3)c(Cc3cccc(F)c3)n2c1 | -20.2% (inactive) |
| COc1ccc(OC)c(/C(C)=N\NC(=O)c2cc3cc(Cl)ccc3n2C)c1 | 5.37% (inactive) |
| OCCC#Cc1ccc(N2C(c3ccsc3)=Cc3ccc(F)cc3C2c2c[nH]c3ccccc23)cc1 (configuration not stated) | 11.2% (inactive) |
| Cc1nccn1CCC1CCCCN1C(=O)CCc1nnc(-c2ccsc2)o1 (configuration not stated) | -14.9% (inactive) |
| CC1(C(=O)NS(=O)(=O)c2ccccc2)CCN1C(=O)C/C=C/c1ccccc1 (configuration not stated) | -7.09% (inactive) |
| C=CC1=C(C(=O)O)N2C(=O)[C@@H](NC(=O)/C(=N/OCC(=O)O)c3csc(N)n3)[C@H]2SC1 | 75.2% (active) |
| COCCn1c(N)c(NCc2ccccc2)c(=O)[nH]c1=O | -0.79% (inactive) |
| Cc1cc(-c2n[nH]c(=S)n2-c2ccc(C)c(C)c2)no1 | 4.62% (inactive) |
| O=C(/C=C/c1cn(-c2ccccc2)nc1-c1ccc2c(c1)OCCO2)NCCCN1CCOCC1 | -1.36% (inactive) |
| Cc1cc(C)cc(NC(=O)N2CCCCCCC2)c1 | -11.9% (inactive) |
| Cc1nc2cc(NC(=O)Nc3cccc(F)c3)ccc2n1C | 81.1% (active) |
| C=CCN(C(=O)Nc1ccc2c(c1)nc(C)n2C)c1ccccc1 | -7.06% (inactive) |
| CN(C)c1ccc2c(=O)[nH][nH]c(=O)c2c1 | -6.35% (inactive) |
| Cc1oc2cc(Br)c(O)c(Br)c2c1C(=O)c1ccccc1 | -24.8% (inactive) |
| Cc1cccc(CN2CCN(C3CN(Cc4ccccc4)S(=O)(=O)C3)CC2)c1 (configuration not stated) | -19.1% (inactive) |
| Cn1c(SCC(=O)Nc2ccc(Cl)cc2)nc(O)cc1=O | 80.5% (active) |
| Cn1c(N)c(C(=O)COC(=O)c2ccccc2NCc2ccco2)c(=O)n(C)c1=O | 22.6% (inactive) |
| O=C1NC[C@H](Cc2ccc(O)cc2)N(C[C@H]2CCCN2C[C@H](Cc2ccccc2)N2C[C@H](Cc3ccccc3)N(CCc3ccccc3)C(=O)C2=O)C1=O | -7.56% (inactive) |
| Cc1nn(-c2ccccc2)c(C)c1NC(=O)CCl | 6.77% (inactive) |
| COc1cc2c(C(=O)N3CCN(C)CC3)c(CSc3ccccc3)n(C)c2cc1Br | 0.16% (inactive) |

| Structure (SMILES) | inhibition |
| --- | --- |
| c1nnc2c3c4c(sc3ncn12)CCC4 | 58.9% (active) |
| COc1ccc(-n2nnnc2SCC(=O)NCc2cccs2)cc1 | -2.38% (inactive) |
| Fc1ccc(/C=N/n2c(COc3ccccc3)n[nH]c2=S)cc1 | -16.7% (inactive) |
| CCCOc1ccc(F)cc1-c1cc(C(=O)Nc2ccc(F)c(Cl)c2)[nH]n1 | 76.2% (active) |
| COc1ccc(NC(=O)CC2C(=O)NC3CCCCC3N2C(=O)c2ccc(F)cc2)cc1 (configuration not stated) | 3.34% (inactive) |
| CC(=O)Nc1ccc(C=CC(=O)c2ccc([N+](=O)[O-])cc2)cc1 | 5.86% (inactive) |
| Cc1nc(N2CCN(c3ccccn3)CC2)c2c(C)c(C(=O)Nc3ccc(F)cc3)sc2n1 | 18.8% (inactive) |
| O=C(NCc1cccnc1)c1ccc2nc([C@@H]3O[C@H](CO)[C@H](O)[C@H](O)[C@H]3O)[nH]c2c1 | 13.3% (inactive) |
| CC1CN(S(=O)(=O)c2ccc(C(=O)Nc3sccc3C(N)=O)cc2)CC(C)O1 (configuration not stated) | -0.86% (inactive) |
| CCOc1ncccc1C(=O)Nc1ccc2c(c1)OCCO2 | 68.7% (active) |
| CC(=O)c1ccc(OCCCC(=O)Nc2ccc(C)c(S(=O)(=O)N3CCOCC3)c2)cc1 | -0.59% (inactive) |
| Cc1ccc([C@H]2C[C@H](O)[C@@H](n3cc(COC(=O)c4ccccc4)nn3)CN2C(=O)C2CCCCC2)cc1 | 21% (inactive) |
| Oc1ccc2nc(Cc3ccccc3)[nH]c2c1 | -12.2% (inactive) |
| CNC(=O)c1ccsc1NC(=O)c1ccc(S(=O)(=O)N2CCc3ccccc32)cc1 | 54.5% (active) |
| OCCNc1nc(Nc2ccc(Cl)c(Cl)c2)nc2ccccc12 | 84.3% (active) |
| O=C(CCCN1C(=O)C(c2ccccc2)Oc2cccnc21)Nc1ccccc1Br (configuration not stated) | -8.78% (inactive) |
| Cc1cccc(NC(=S)NCCc2ccc(F)cc2)c1C | 3.93% (inactive) |
| Cc1noc(C)c1CSCC(=O)Nc1nc2ccc(Oc3ccccc3)cc2s1 | -4.3% (inactive) |
| CCn1cc(CN2CCCC(CNS(=O)(=O)Cc3ccccc3)C2)cn1 (configuration not stated) | 1.85% (inactive) |
| Cn1nnc2cc(C(=O)NCCC3=CCCCC3)ccc21 | 51.2% (active) |
| O=C(Nc1nnc(COc2ccccc2)s1)Nc1ccccc1F | 62.4% (active) |
| COc1ccc(Cl)cc1NC(=O)COC(=O)C(CC(C)C)N1C(=O)C2CC=CCC2C1=O (configuration not stated) | -4.03% (inactive) |
| COc1ccc(N(CCC(=O)NCCc2ccccc2)S(=O)(=O)c2ccc(C)cc2C)cc1 | -9.44% (inactive) |

| Structure (SMILES) | inhibition |
| --- | --- |
| COc1ccc(-n2ncc3c(SCC(=O)NNC(C)=O)ncnc32)cc1 | 14.6% (inactive) |
| Clc1cccc(Cc2c(-c3cccc(Cl)c3)nc3ccc(Cl)cn23)c1 | -8.97% (inactive) |
| O=C(NNC(=O)c1ccc(-n2cncn2)c([N+](=O)[O-])c1)c1ccccc1 | 2.77% (inactive) |
| COCC1CCCCN1C(=O)c1cc(COc2ccc(C)c(C)c2)on1 (configuration not stated) | -33.8% (inactive) |
| Cn1c(N2CCOCC2)c(C=O)c2ccccc21 | -2.19% (inactive) |
| Cc1ccc(NC(=O)Cc2nc(COC(=O)C(C)NS(=O)(=O)c3ccc(C)cc3)cs2)cc1 (configuration not stated) | -7.54% (inactive) |
| O=C(Cn1c(NCCO)nc2ccccc21)c1ccc(Cl)cc1Cl | 22.5% (inactive) |
| CC1(C)O[C@@H]2CC3C4C[C@H](F)C5=CC(=O)C=CC5(C)C4C(O)CC3(C)[C@]2(C(=O)CO)O1 (some centres not stated) | -4.61% (inactive) |
| COc1ccccc1C(=O)c1ccccc1C(=O)c1ccccc1 | 9.79% (inactive) |
| Cc1ccc(-c2ccc(CN3C(C)C(=O)N(Cc4cn(CCC5OCCCO5)nn4)CCS3(=O)=O)cc2)cc1 (configuration not stated) | 5.69% (inactive) |
| COc1ccc(-c2cc(C(=O)NCCCN3CCCC3=O)c3ccccc3n2)cc1OC | -9.51% (inactive) |
| O=S(=O)(NCc1ccccn1)c1ccc(Br)s1 | -7.41% (inactive) |
| Cc1nc2ccc(NC(=O)N3CCC(c4ccccc4)C3)cc2nc1C (configuration not stated) | 0.79% (inactive) |
| CCOC(=O)[C@]12CCC=C1N(Cc1ccco1)C(=O)[C@H](CC(=O)N1CCSCC1)C2 | 13.3% (inactive) |
| CCOC(=O)c1cc(C)sc1NC(=O)C1CCC1 | 13.5% (inactive) |
| COc1ccc2c(c1)C=CC1(O2)N(CCO)c2ccccc2C1(C)C (configuration not stated) | 86.2% (active) |
| COc1ccc2nc(-c3ccccn3)ccc2c1 | 61.3% (active) |
| COc1ccc(NC(=O)/C(Cl)=C(/Cl)S(=O)Cc2ccc(C)cc2)cn1 (configuration not stated) | 97.5% (active) |
| CC(C)C(=O)NC(NC(=S)NC1CCS(=O)(=O)C1)C(Cl)(Cl)Cl (configuration not stated) | 25.4% (inactive) |
| CC(C)C[C@@H]1COc2cc(N3CCC[C@@H]3CO)ccc2S(=O)(=O)N1 | 15.8% (inactive) |
| O=C(NCCc1ccccc1)c1cccc(NC(=O)c2ccccc2)c1 | -19.1% (inactive) |
| COc1ccccc1OCCNc1cc(N2CCOCC2)ccc1[N+](=O)[O-] | -47.4% (inactive) |
| S=C(c1ccc(-c2ccccc2)o1)N1CCCCC1 | -8.48% (inactive) |
